Bioassay records (PubChem)
MOR-DOR inv ag – mu-delta opioid heterodimer inverse agonism; P35372+P41143; cell-based MOR-DOR heterodimer luminescence; inhibition, % at 9.3 µM; 340,000 tested, 0.21% active; in the data active = inhibition above about 22%, passing the limit was not always enough;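 also: 0% = cells with DMSO and 100% = wells without cells with DMSO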
Target sequence (P35372 whole entry, looked up): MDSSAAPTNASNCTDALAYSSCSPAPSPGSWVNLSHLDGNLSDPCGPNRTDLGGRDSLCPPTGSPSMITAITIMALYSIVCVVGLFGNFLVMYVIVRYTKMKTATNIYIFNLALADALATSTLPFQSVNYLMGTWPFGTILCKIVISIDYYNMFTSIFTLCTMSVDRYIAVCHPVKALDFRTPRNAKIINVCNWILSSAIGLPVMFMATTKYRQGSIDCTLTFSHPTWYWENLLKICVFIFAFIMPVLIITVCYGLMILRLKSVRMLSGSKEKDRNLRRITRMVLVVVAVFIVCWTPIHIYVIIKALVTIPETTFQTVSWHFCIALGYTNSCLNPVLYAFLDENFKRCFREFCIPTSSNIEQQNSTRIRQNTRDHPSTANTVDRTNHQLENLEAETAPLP
Target sequence (P41143 whole entry, looked up): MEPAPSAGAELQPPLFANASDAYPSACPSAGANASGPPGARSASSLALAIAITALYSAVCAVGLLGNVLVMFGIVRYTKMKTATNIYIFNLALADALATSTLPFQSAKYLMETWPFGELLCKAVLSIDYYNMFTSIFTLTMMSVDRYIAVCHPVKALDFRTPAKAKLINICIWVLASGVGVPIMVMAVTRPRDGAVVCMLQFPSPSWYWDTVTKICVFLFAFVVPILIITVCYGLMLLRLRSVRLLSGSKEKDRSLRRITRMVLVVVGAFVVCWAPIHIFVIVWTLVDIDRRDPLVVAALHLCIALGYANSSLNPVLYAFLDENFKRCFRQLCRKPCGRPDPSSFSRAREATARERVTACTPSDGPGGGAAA
OPRM1-OPRD1 ag – agonists of human mu-delta opioid receptor heterodimerization; cells, OPRM1-OPRD1 heterodimerization, luminescence; activation, % at 9.3 µM; 340,000 tested, 0.3% active; AID 504326;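 also: 0% = vehicle-treated cells and 100% = reference agonist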
HTR5A ag ctr – activates human HTR5A in OPRM1-OPRD1 agonist counter-screen; HTR5A agonist assay, luminescence, cell-based; activation, % at 9.3 µM; 340,000 tested, 0.61% active; AID 504692; in the data active = activation mostly above about 9.5%, no sharp cut-off; inactive = mostly below about 7.6%;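 also: 0% = cells with vehicle only and 100% = reference agonist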
HTR5A inv ag – inverse agonist of human HTR5A in OPRM1-OPRD1 counter-screen; P47898; HTR5A cell line, luminescence, inverse agonism; inhibition, % at 9.3 µM; 340,000 tested, 0.083% active; in the data active = inhibition mostly above about 23%, no sharp cut-off; inactive = mostly below about 18%;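 also: 0% = cells with DMSO and 100% = no-cell wells with DMSO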
OPRM1-D1 ag cf – confirmation of human OPRM1-OPRD1 heterodimerization agonists. shares compounds with OPRM1-OPRD1 ag. cells, MOR-DOR heterodimerization, luminescence complementation. activation, % at 9.3 µM. 830 tested, 45% active;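 also: 0% = vehicle-treated cells and 100% = reference agonist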
HTR5A ag ctr2 – activates human HTR5A in OPRM1-OPRD1 agonist counter-screen | shares compounds with OPRM1-OPRD1 ag | HTR5A agonist counterscreen, cell luminescence | activation, % at 9.3 µM | 830 tested, 8% active; in the data active = activation above about 17%;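 also: 0% = vehicle-treated cells and 100% = reference agonist response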
Starred values were filed as active, the others as inactive. The list is not random: actives were taken first. Their share in the collection is about 1.1%. Rule as the data show it, unless noted: active = activation above about 18%; inactive = the rest.

How did COc1ccc2c(Cl)c(-c3nnc4n3CCCCC4)sc2c1 do in these assays?
MOR-DOR inv ag: -455.3; OPRM1-OPRD1 ag: 80.9*; HTR5A ag ctr: 4.2; HTR5A inv ag: -10.8; OPRM1-D1 ag cf: 14.7; HTR5A ag ctr2: 4.7

What do the screens show for `COc1ccc(CNC(=S)Nc2ccc(S(N)(=O)=O)cc2)cc1`?
MOR-DOR inv ag: 2.3; OPRM1-OPRD1 ag: -0.5; HTR5A ag ctr: 6.6; HTR5A inv ag: -9.6

How did O=C(NCCc1ccc(F)cc1)c1ccncc1 do in these assays?
MOR-DOR inv ag: -5.1; OPRM1-OPRD1 ag: 1.0; HTR5A ag ctr: 3.2; HTR5A inv ag: -11.8

Results for CC1=C/C(=C(/c2cc(C)c(O)c(Br)c2)c2ccccc2S(=O)(=O)O)C=C(Br)C1=O ?
MOR-DOR inv ag: 19.6; OPRM1-OPRD1 ag: -3.5; HTR5A ag ctr: -5.4; HTR5A inv ag: 21.1

Results for COc1ccccc1C(=O)OCC(=O)c1cccc([N+](=O)[O-])c1 ?
MOR-DOR inv ag: 18.9; OPRM1-OPRD1 ag: -3.6; HTR5A ag ctr: -2.2; HTR5A inv ag: 7.9

Results for CCn1cc(CN2CCC(n3nccc3NC(=O)CCc3ccccc3)CC2)cn1 ?
MOR-DOR inv ag: -176.4; OPRM1-OPRD1 ag: 30.9*; HTR5A ag ctr: 1.5; HTR5A inv ag: -5.4; OPRM1-D1 ag cf: 17.7; HTR5A ag ctr2: 0.3

How did CCN(Cc1ccccc1)S(=O)(=O)c1ccc(C(=O)N(CCCN(C)C)c2nc3cc4c(cc3s2)OCO4)cc1 do in these assays?
MOR-DOR inv ag: -138.4; OPRM1-OPRD1 ag: 25.1*; HTR5A ag ctr: 2.8; HTR5A inv ag: -8.0; OPRM1-D1 ag cf: -0.3; HTR5A ag ctr2: -3.0

Results for CCOC(=O)c1c(NC(=O)CC(C)C)sc(C(C)=O)c1C ?
MOR-DOR inv ag: -32.1; OPRM1-OPRD1 ag: 5.5; HTR5A ag ctr: 5.5; HTR5A inv ag: -26.6

What do the screens show for `CCCn1nc(C(=O)NNC(=O)c2cccc(C)c2)c2ccccc2c1=O`?
MOR-DOR inv ag: 2.1; OPRM1-OPRD1 ag: -0.4; HTR5A ag ctr: -3.9; HTR5A inv ag: 15.1

Results for CCCCCCCN(c1ccccc1)[C@@H]1C[C@H]2CCCC(=O)N3CC[C@@H](C1)[C@@H]23 ?
MOR-DOR inv ag: -105.8; OPRM1-OPRD1 ag: 18.8*; HTR5A ag ctr: 1.2; HTR5A inv ag: 4.1; OPRM1-D1 ag cf: -0.4; HTR5A ag ctr2: 0.9

How did Clc1ccc2c(N/N=C/c3ccccc3Br)ccnc2c1 do in these assays?
MOR-DOR inv ag: -278.5; OPRM1-OPRD1 ag: 51.8*; HTR5A ag ctr: 8.1; HTR5A inv ag: -12.9; OPRM1-D1 ag cf: 53.3*; HTR5A ag ctr2: 3.0

How did NC(=O)C1CCCN(C(=O)CN2C(=O)NC(c3ccccc3)(c3ccccc3)C2=O)C1 (stereo not given) do in these assays?
MOR-DOR inv ag: 9.9; OPRM1-OPRD1 ag: -1.6; HTR5A ag ctr: 5.4; HTR5A inv ag: -4.9

How did CCCN1C(=O)c2ccccc2NC1c1ccc(OC)c(CSc2ccccn2)c1 (stereo not given) do in these assays?
MOR-DOR inv ag: -117.7; OPRM1-OPRD1 ag: 22.2*; HTR5A ag ctr: 4.7; HTR5A inv ag: 15.2; OPRM1-D1 ag cf: 16.5; HTR5A ag ctr2: 0.5

Results for CCOc1ccc(-c2nnc(SCC(=O)Nc3ccc4c(c3)c3ccccc3n4CC)n2N)cc1 ?
MOR-DOR inv ag: -176.6; OPRM1-OPRD1 ag: 33.2*; HTR5A ag ctr: 0.8; HTR5A inv ag: -1.9; OPRM1-D1 ag cf: 24.2*; HTR5A ag ctr2: 18.7*

Results for O=C1CSC(=S)N1N=Cc1ccc(Cl)s1 ?
MOR-DOR inv ag: -3.4; OPRM1-OPRD1 ag: 0.8; HTR5A ag ctr: 1.5; HTR5A inv ag: -5.7

How did CN(C)CCCN(C(=O)c1ccc(S(=O)(=O)N2CCc3ccccc3C2)cc1)c1nc2ccc(F)cc2s1 do in these assays?
MOR-DOR inv ag: inactive; OPRM1-OPRD1 ag: 654.6*; HTR5A ag ctr: 8.0; HTR5A inv ag: -29.4; OPRM1-D1 ag cf: active; HTR5A ag ctr2: 15.9

How did COc1ccccc1-c1csc(NC(=O)c2ccc(N3C(=O)CCC3=O)cc2)n1 do in these assays?
MOR-DOR inv ag: -7.5; OPRM1-OPRD1 ag: 1.1; HTR5A ag ctr: 0.0; HTR5A inv ag: -3.8

What do the screens show for `CCn1cc(CN2CCCC(C(=O)Nc3ccc(-c4nc5ccccc5[nH]4)cc3)C2)c(C)n1` (stereo not given)?
MOR-DOR inv ag: -165.2; OPRM1-OPRD1 ag: 30.5*; HTR5A ag ctr: 4.4; HTR5A inv ag: 11.8; OPRM1-D1 ag cf: 0.7; HTR5A ag ctr2: -3.3

How did CC[n+]1c(/C=C/N(C)c2ccccc2)n(-c2ccccc2)c2ccc(-c3nc4ccccc4s3)cc21 do in these assays?
MOR-DOR inv ag: -104.0; OPRM1-OPRD1 ag: 21.7*; HTR5A ag ctr: 9.9*; HTR5A inv ag: -36.8; OPRM1-D1 ag cf: -2.4; HTR5A ag ctr2: -4.8

How did CNC(=O)/C(C#N)=C/c1ccc(-c2ccc(OC)cc2[N+](=O)[O-])o1 do in these assays?
MOR-DOR inv ag: -116.2; OPRM1-OPRD1 ag: 18.6*; HTR5A ag ctr: 0.2; HTR5A inv ag: -0.5; OPRM1-D1 ag cf: 1.2; HTR5A ag ctr2: -6.3

Results for COc1ccccc1N1CCN(C(c2cccs2)C(C)NC(=O)c2cccs2)CC1 (stereo not given) ?
MOR-DOR inv ag: -138.0; OPRM1-OPRD1 ag: 23.4*; HTR5A ag ctr: -6.1; HTR5A inv ag: 2.5; OPRM1-D1 ag cf: 13.0; HTR5A ag ctr2: 8.4

What do the screens show for `O=C(CSC(=S)N1CCCC1)NCCc1ccccc1`?
MOR-DOR inv ag: 10.2; OPRM1-OPRD1 ag: -1.6; HTR5A ag ctr: 7.0; HTR5A inv ag: -12.3

How did Cc1cc(O)c(C(C)C)cc1N=Cc1ccc([N+](=O)[O-])cc1 do in these assays?
MOR-DOR inv ag: -6.7; OPRM1-OPRD1 ag: 1.3; HTR5A ag ctr: 0.1; HTR5A inv ag: -0.4

What do the screens show for `CC(C)N(C(=O)COC(=O)c1ccccc1C(=O)c1ccc(Cl)c([N+](=O)[O-])c1)C(C)C`?
MOR-DOR inv ag: 7.0; OPRM1-OPRD1 ag: -1.3; HTR5A ag ctr: -1.7; HTR5A inv ag: -15.4

Results for Cc1cc(C(=O)NNC(=O)c2ccc(Cl)cc2)c2ccccc2n1 ?
MOR-DOR inv ag: 5.2; OPRM1-OPRD1 ag: -1.2; HTR5A ag ctr: -3.5; HTR5A inv ag: 8.6

Results for C/C(=N/Nc1ccnc2cc(Cl)ccc12)c1ccc(N)cc1 ?
MOR-DOR inv ag: -115.5; OPRM1-OPRD1 ag: 20.5*; HTR5A ag ctr: -1.6; HTR5A inv ag: -11.3; OPRM1-D1 ag cf: 41.5*; HTR5A ag ctr2: 3.5

How did COc1ccc(-c2csc3ncnc(N4CCN(c5ccccc5Cl)CC4)c23)cc1 do in these assays?
MOR-DOR inv ag: 5.7; OPRM1-OPRD1 ag: -1.1; HTR5A ag ctr: -2.0; HTR5A inv ag: 14.1
